# According to paper PMC7862700, “An all-to-all approach to the identification of sequence-specific readers for epigenetic DNA modifications on cytosine”:
# What was measured:
# Test in all cases: DAPPL (digital affinity profiling via proximity ligation, sequencing); 10 mM Tris-HCl pH 7.5, 50 mM NaCl, 1 mM DTT, 4% glycerol, room temperature, 30 min; GST-TFs on glutathione beads, 16-mer random dsDNA library, 0.1% formaldehyde crosslink after washing; high values mean tight binding
# FEV = biological target: T1, FEV (Homo sapiens, UniProt Q99581 1-238); details: protein: recombinant; tags: N-terminal GST; dsDNA, one strand shown
# T1 sequence: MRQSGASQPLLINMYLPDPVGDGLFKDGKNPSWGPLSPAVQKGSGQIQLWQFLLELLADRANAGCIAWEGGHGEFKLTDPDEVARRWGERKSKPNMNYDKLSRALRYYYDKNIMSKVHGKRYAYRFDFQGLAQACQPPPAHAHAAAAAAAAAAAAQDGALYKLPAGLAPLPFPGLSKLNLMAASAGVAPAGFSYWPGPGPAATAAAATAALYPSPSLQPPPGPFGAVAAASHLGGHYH
# Method in brief: (§1)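 Yeast served to express human transcription factors as GST fusions, which were then captured on glutathione beads and labelled with DNA barcodes. Pooled with a tag-only sample, they were incubated with 200 nmole of a 16-mer random double-stranded DNA library for 30 min at room temperature in Tris/NaCl/DTT/glycerol buffer, washed, crosslinked with 0.1% formaldehyde, ligated by proximity, amplified by PCR and sequenced. Dividing each hexamer's read frequency for a factor by its frequency for the tag-only sample gives the binding signal.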
# ETV5 = ETV5 (Homo sapiens, UniProt P41161 1-510); details: protein: recombinant; tags: N-terminal GST; dsDNA, one strand shown
# Method in brief: as §1
# HSF1 = HSF1 (Homo sapiens, UniProt Q00613 1-529); details: protein: recombinant; tags: N-terminal GST; chain copies: 3; dsDNA, one strand shown
# Method in brief: as §1
# SPIC = biological target: T2, SPIC (Homo sapiens, UniProt Q8N5J4 1-248); details: protein: recombinant; tags: N-terminal GST; dsDNA, one strand shown
# T2 sequence: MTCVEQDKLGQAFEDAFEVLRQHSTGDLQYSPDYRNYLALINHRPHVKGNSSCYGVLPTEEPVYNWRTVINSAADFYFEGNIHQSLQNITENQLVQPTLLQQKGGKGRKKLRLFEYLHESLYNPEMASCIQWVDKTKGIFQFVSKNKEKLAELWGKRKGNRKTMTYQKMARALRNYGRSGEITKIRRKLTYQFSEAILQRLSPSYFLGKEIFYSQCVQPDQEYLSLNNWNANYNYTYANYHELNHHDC
# Method in brief: as §1
# ELF4 = ELF4 (Homo sapiens, UniProt Q99607 1-663); details: protein: recombinant; tags: N-terminal GST; dsDNA, one strand shown
# Method in brief: as §1
# ELK4 = biological target: T3, ELK4 (Homo sapiens, UniProt P28324-2 1-405); details: protein: recombinant; tags: N-terminal GST; dsDNA, one strand shown
# T3 sequence: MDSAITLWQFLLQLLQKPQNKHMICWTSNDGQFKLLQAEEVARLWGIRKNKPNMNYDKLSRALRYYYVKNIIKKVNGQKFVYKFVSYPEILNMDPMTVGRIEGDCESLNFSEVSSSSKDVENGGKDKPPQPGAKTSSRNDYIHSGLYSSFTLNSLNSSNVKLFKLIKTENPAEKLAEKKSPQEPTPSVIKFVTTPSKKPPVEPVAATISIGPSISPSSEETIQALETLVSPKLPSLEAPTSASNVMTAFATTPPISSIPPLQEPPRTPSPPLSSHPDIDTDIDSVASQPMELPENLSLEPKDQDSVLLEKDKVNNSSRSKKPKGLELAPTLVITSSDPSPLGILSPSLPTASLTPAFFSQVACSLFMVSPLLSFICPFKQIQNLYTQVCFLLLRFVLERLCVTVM
# Method in brief: as §1
# ETV2 = biological target: T4, ETV2 (Homo sapiens, UniProt O00321 1-342); details: protein: recombinant; tags: N-terminal GST; dsDNA, one strand shown
# T4 sequence: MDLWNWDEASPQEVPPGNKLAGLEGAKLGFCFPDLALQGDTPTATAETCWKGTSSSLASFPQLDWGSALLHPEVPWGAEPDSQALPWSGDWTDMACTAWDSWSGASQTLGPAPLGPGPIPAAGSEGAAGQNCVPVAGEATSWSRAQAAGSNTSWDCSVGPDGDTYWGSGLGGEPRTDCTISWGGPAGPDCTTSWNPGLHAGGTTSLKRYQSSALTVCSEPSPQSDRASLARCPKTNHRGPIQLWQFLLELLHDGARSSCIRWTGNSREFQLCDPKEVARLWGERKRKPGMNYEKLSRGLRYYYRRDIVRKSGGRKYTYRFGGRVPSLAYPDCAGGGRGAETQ
# Method in brief: as §1
# ELF3 = biological target: T5, ELF3 (Homo sapiens, UniProt P78545 1-371); details: protein: recombinant; tags: N-terminal GST; dsDNA, one strand shown
# T5 sequence: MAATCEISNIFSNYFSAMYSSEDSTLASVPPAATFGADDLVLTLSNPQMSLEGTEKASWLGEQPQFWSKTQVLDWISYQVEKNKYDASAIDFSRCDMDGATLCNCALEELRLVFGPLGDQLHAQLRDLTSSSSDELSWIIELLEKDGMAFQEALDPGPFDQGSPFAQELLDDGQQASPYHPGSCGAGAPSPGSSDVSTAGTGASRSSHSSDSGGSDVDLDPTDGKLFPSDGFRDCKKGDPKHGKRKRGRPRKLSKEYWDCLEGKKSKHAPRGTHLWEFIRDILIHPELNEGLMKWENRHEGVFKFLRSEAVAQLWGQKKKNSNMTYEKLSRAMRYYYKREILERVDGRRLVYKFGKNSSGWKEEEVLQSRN
# Method in brief: as §1
# CRX = CRX (Homo sapiens, UniProt O43186 1-299); details: protein: recombinant; tags: N-terminal GST; dsDNA, one strand shown
# Method in brief: as §1
# ETV1 = ETV1 (Homo sapiens, UniProt P50549 1-477); details: protein: recombinant; tags: N-terminal GST; dsDNA, one strand shown
# Method in brief: as §1
# Sequence of ELF4 (Q99607 whole entry): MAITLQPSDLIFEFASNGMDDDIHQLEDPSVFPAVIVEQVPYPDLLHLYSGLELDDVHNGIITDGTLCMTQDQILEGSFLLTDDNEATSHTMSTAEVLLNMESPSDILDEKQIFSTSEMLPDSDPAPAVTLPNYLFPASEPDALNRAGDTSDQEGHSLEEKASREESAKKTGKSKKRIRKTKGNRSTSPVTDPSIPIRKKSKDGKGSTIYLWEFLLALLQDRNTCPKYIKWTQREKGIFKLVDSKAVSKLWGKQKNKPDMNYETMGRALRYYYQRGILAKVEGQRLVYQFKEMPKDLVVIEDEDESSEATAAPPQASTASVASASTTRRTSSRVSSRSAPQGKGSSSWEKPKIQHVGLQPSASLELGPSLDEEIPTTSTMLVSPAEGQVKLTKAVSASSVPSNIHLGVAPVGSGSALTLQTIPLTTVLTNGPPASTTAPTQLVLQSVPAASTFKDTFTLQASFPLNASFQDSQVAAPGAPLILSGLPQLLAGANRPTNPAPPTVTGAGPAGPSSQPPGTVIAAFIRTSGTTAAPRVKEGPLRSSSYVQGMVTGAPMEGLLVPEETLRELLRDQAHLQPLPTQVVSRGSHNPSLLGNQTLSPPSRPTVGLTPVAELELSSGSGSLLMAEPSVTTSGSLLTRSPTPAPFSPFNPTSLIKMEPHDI
# Sequence of ETV1 (P50549 whole entry): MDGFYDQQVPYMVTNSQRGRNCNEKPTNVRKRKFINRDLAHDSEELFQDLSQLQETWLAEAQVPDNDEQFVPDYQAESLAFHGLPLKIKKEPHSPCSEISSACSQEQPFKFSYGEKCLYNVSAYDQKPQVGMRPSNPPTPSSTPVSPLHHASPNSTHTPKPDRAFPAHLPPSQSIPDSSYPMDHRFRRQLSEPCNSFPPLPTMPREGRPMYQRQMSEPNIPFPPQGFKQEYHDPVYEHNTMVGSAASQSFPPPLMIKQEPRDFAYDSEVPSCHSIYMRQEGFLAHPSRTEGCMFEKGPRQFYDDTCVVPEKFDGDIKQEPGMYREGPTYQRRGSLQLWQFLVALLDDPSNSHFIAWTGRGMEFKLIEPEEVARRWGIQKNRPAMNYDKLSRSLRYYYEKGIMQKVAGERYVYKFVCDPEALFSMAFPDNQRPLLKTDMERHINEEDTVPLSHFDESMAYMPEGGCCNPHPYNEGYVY
# Sequence of CRX (O43186 whole entry): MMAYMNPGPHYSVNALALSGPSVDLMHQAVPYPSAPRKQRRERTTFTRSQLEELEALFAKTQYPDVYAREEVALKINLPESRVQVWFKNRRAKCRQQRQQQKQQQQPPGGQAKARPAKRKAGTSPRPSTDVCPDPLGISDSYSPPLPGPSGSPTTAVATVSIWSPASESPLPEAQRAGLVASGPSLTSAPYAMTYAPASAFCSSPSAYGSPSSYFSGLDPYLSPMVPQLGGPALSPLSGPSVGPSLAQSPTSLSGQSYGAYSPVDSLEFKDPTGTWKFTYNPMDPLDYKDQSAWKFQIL
# Sequence of HSF1 (Q00613 whole entry): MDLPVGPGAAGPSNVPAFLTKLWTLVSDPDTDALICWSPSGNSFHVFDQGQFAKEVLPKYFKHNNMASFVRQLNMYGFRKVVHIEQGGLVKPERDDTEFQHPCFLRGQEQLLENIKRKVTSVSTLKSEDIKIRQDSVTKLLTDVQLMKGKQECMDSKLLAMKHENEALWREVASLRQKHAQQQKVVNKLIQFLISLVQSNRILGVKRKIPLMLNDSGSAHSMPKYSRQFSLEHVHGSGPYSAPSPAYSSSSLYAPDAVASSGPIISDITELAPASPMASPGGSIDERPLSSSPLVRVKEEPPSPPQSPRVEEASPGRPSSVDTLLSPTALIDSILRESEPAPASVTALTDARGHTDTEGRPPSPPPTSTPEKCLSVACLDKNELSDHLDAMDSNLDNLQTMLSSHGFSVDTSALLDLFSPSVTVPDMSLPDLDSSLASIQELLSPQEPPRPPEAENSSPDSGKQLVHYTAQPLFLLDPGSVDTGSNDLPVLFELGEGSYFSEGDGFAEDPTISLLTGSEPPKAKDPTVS
# Sequence of ETV5 (P41161 whole entry): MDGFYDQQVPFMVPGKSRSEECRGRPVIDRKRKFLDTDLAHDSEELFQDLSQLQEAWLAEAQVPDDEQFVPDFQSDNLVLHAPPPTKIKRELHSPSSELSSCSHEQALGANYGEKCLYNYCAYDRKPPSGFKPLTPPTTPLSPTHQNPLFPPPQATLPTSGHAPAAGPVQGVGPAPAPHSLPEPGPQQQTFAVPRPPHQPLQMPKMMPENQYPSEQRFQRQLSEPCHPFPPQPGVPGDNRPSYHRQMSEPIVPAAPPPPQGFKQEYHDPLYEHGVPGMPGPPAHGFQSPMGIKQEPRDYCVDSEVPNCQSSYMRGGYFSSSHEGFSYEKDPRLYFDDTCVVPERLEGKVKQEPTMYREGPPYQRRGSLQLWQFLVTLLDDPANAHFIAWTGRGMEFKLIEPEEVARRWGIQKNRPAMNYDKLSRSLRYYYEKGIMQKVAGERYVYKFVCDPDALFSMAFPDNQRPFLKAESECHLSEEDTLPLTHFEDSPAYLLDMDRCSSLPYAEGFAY
sequence,measurement,setting,value
AAAACT,binding signal,FEV,"1.16 fold enrichment (6-mer frequency, TF over GST control)"
same,binding signal,ETV5,"1.15 fold enrichment (6-mer frequency, TF over GST control)"
same,binding signal,HSF1,"1.18 fold enrichment (6-mer frequency, TF over GST control)"
same,binding signal,SPIC,"1.23 fold enrichment (6-mer frequency, TF over GST control)"
same,binding signal,ELF4,"1.21 fold enrichment (6-mer frequency, TF over GST control)"
same,binding signal,ELK4,"1.1 fold enrichment (6-mer frequency, TF over GST control)"
same,binding signal,ETV2,"1.19 fold enrichment (6-mer frequency, TF over GST control)"
same,binding signal,ELF3,"1.12 fold enrichment (6-mer frequency, TF over GST control)"
same,binding signal,CRX,"1.16 fold enrichment (6-mer frequency, TF over GST control)"
same,binding signal,ETV1,"1.13 fold enrichment (6-mer frequency, TF over GST control)"
AGATTC,binding signal,FEV,"1.13 fold enrichment (6-mer frequency, TF over GST control)"
same,binding signal,ETV5,"1.07 fold enrichment (6-mer frequency, TF over GST control)"
same,binding signal,HSF1,"2 fold enrichment (6-mer frequency, TF over GST control)"
same,binding signal,SPIC,"1.24 fold enrichment (6-mer frequency, TF over GST control)"
same,binding signal,ELF4,"1.16 fold enrichment (6-mer frequency, TF over GST control)"
same,binding signal,ELK4,"1.18 fold enrichment (6-mer frequency, TF over GST control)"
same,binding signal,ETV2,"1.32 fold enrichment (6-mer frequency, TF over GST control)"
same,binding signal,ELF3,"1.11 fold enrichment (6-mer frequency, TF over GST control)"
same,binding signal,CRX,"1.41 fold enrichment (6-mer frequency, TF over GST control)"
same,binding signal,ETV1,"1.22 fold enrichment (6-mer frequency, TF over GST control)"
TTTATA,binding signal,FEV,"1.28 fold enrichment (6-mer frequency, TF over GST control)"
same,binding signal,ETV5,"1.24 fold enrichment (6-mer frequency, TF over GST control)"
same,binding signal,HSF1,"1.54 fold enrichment (6-mer frequency, TF over GST control)"
same,binding signal,SPIC,"1.37 fold enrichment (6-mer frequency, TF over GST control)"
same,binding signal,ELF4,"1.36 fold enrichment (6-mer frequency, TF over GST control)"
same,binding signal,ELK4,"1.37 fold enrichment (6-mer frequency, TF over GST control)"
same,binding signal,ETV2,"1.26 fold enrichment (6-mer frequency, TF over GST control)"
same,binding signal,ELF3,"1.36 fold enrichment (6-mer frequency, TF over GST control)"
same,binding signal,CRX,"2.05 fold enrichment (6-mer frequency, TF over GST control)"
same,binding signal,ETV1,"1.31 fold enrichment (6-mer frequency, TF over GST control)"
CTGGTA,binding signal,FEV,"1.23 fold enrichment (6-mer frequency, TF over GST control)"
same,binding signal,ETV5,"1.25 fold enrichment (6-mer frequency, TF over GST control)"
same,binding signal,HSF1,"1.75 fold enrichment (6-mer frequency, TF over GST control)"
same,binding signal,SPIC,"1.28 fold enrichment (6-mer frequency, TF over GST control)"
same,binding signal,ELF4,"1.4 fold enrichment (6-mer frequency, TF over GST control)"
same,binding signal,ELK4,"1.29 fold enrichment (6-mer frequency, TF over GST control)"
same,binding signal,ETV2,"1.41 fold enrichment (6-mer frequency, TF over GST control)"
same,binding signal,ELF3,"1.2 fold enrichment (6-mer frequency, TF over GST control)"
same,binding signal,CRX,"1.38 fold enrichment (6-mer frequency, TF over GST control)"
same,binding signal,ETV1,"1.24 fold enrichment (6-mer frequency, TF over GST control)"
